# Results: PubChem BioAssay AID463173 (ICCB-Longwood Screening Facility, Harvard Medical School, 2010)
# In all, about 52,000 compounds went through this assay and about 4,300 (8.3%) were called active. The sample holds actives, similar compounds and a random draw of the others, so the mix is not that of the screen. Unmarked numbers belong to inactive results. No stated cut-off is given here; in the data, active means survival mostly below about 52% (no sharp cut-off); inactive means mostly above about 56%.
# Tested on: DeltatarO mutant
# Assay: growth inhibition of S. aureus wild type versus tarO mutant, primary screen, teichoic acid synthesis inhibitors, RN4220, OD600 (AID 463173)
# Conditions: OD600, 18 h, active compounds read low, screened at 18.75 µg/mL (by protocol)
row,SMILES,survival
1,CCCc1cc(=O)n2[nH]c(NCc3c(F)cccc3Cl)nc2n1,86%
2,Cc1cccc(C)c1NC(=O)c1ccc2nc(CCc3ccccc3)oc2c1,69%
3,COc1ccc(CNC(=O)c2cc3oc4ccccc4c3n2C)cc1OC,43% (active)
4,CC(=O)c1cccc(NC(=O)CCS(=O)(=O)c2ccc(Br)s2)c1,43% (active)
5,CCN(CC)CC(=O)Oc1ccc(NC2=NS(=O)(=O)c3ccccc32)cc1,96%
6,CCOc1ccc(CCNC(=O)CCCn2nc(C)c3sc4ccccc4c3c2=O)cc1,72%
7,COc1ccc(Br)cc1CNC(=O)C(C)n1nc(C)n2c(cc3occc32)c1=O (stereo unspecified),46% (active)
8,Cc1cccc(C)c1NC(=O)C(NS(=O)(=O)c1cccs1)c1ccccc1 (stereo unspecified),56%
9,O=C(O)CCCc1nc2ccccc2s1,75%
10,Cc1csc2nc(-c3ccc(NS(=O)(=O)c4cc(F)ccc4F)cc3)cn12,87%
11,COc1ccc(-c2cc(OC(=O)c3cccc(Cl)c3)c3c(C)oc(C)c3c(=O)c2)cc1,132%
12,Cc1cccc(Cn2c(=O)n(CCc3ccccc3)c(=O)c3c(C)c(C)sc32)c1,111%
13,Cc1cc(Cl)ccc1NC(=O)CSc1nc2c(c(=O)[nH]1)CCC2,80%
14,COc1ccc(C(=O)N/C(=C\c2cn(S(=O)(=O)N(C)C)c3ccccc23)C(=O)NCCCn2ccnc2)cc1,85%
15,COCCNC(=S)N1CCC(NC(=O)Nc2ccc(F)cc2)CC1,91%
16,Cc1ccc(CNC(=O)c2sc3nc4n(c(=O)c3c2C)CCCC4)cc1,80%
17,CCc1ccc(S(=O)(=O)c2nnn3c2nc(Nc2cc(OC)cc(OC)c2)c2cc(Cl)ccc23)cc1,102%
18,O=[N+]([O-])c1ccc(S(=O)(=O)N2CCn3cccc3C2c2ccc(Br)cc2)cc1 (stereo unspecified),75%
19,Cc1ccc(CN(C(=O)COc2ccc(Cl)c(C)c2)c2ccccn2)o1,52%
20,Cc1ccccc1NC(=O)CCC(=O)N1CC(C)Sc2ccccc21 (stereo unspecified),64%
21,Cc1ccc(-c2nc3cc(Cl)ccc3o2)cc1NC(=O)COc1ccc(F)cc1,53%
22,CCC(Sc1nc2nccnc2c(=O)n1Cc1ccc(Cl)cc1)C(=O)NC1CCCCC1 (stereo unspecified),19% (active)
23,CCOc1cc(CNc2ccc(C(=O)O)cc2)ccc1OCc1ccccc1,47% (active)

row,SMILES,survival
1,Cc1nc(N2CCOCC2)c2c(C(=O)N(C)Cc3ccccc3)c(C)oc2n1,118%
2,O=C(CSc1nc(-c2ccccc2)[nH]c1-c1ccccc1)Nc1ccc2c(c1)OCO2,67%
3,Cc1ccc(Cc2nc3ccccc3nc2SCC(=O)NCCc2ccccc2)cc1,67%
4,Cn1nc(-c2ccccc2F)c2cc(C(=O)N3CCN(c4ccccc4F)CC3)sc21,40%
5,O=C1CC(c2ccccc2)Sc2ccccc2N1Cc1ccc(F)cc1 (stereo unspecified),-2% (active)
6,COC(=O)c1ccccc1NC(=O)N(Cc1ccc(C)cc1)Cc1cccn1-c1nnc(N2CCCC2=O)s1,123%
7,Cc1ccc(-c2ccc(=O)n(CC(=O)NC(C)c3ccccc3)n2)cc1 (stereo unspecified),69%
8,O=C(O)c1ccccc1SC1CC(=O)N(Cc2ccccc2)C1=O (stereo unspecified),81%
9,Cc1ccc(C)c(OCCSc2nc3ccccc3n2CC(=O)N2CCOCC2)c1,55%
10,OC(CC#CCN1CCOCC1)(c1ccccc1)c1ccccc1,83%
11,CCN(CC)S(=O)(=O)c1ccc2c(c1)c(=O)c(C(=O)NCc1ccccc1Cl)cn2C,61%
12,Cc1ccc(C)c(NC(=O)/C(C#N)=C/c2ccc(C(C)C)cc2)c1,66%
13,CC(=O)c1c(C)n(-c2cccc(Cl)c2)c2ccc(OC(=O)c3ccccc3)cc12,77%
14,Cn1nc(C(=O)NCc2cccc(Cl)c2)c2c1-c1ccccc1SC2,74%
15,CCOc1ccc(NC(=O)CCc2c(C)nc3cc(-c4ccccc4OC)nn3c2C)cc1,53% (active)
16,Cc1ccc(CN(Cc2ccco2)C(=O)COc2ccc(Cl)cc2Cl)cc1,96%
17,CCc1ccc(-c2nc(SCC(=O)NCCOC)c(-c3ccc(C)cc3)[nH]2)cc1,76%
18,COc1cccc(C(=O)CN2CCN(S(=O)(=O)c3ccc(Cl)cc3)CC2)c1,74%
19,COc1ccccc1NC(=O)CSC1=Nc2ccccc2C2=NC(CC(=O)NCc3ccccc3)C(=O)N12 (stereo unspecified),71%
20,Cc1ccccc1C(=O)Nc1ccc(OCc2cc(=O)n3cccc(C)c3n2)cc1,88%
21,Cc1ccccc1C(=O)N1CCCCC1CCN1CCCCC1 (stereo unspecified),80%
22,CN(CCCNC(=O)Cn1ncc2c([nH]c3ccccc32)c1=O)Cc1ccccc1,100%
23,Cc1ccc(N(CC(=O)NC(C)c2ccccc2)S(=O)(=O)c2c(C)noc2C)cc1 (stereo unspecified),74%

row,SMILES,survival
1,COC(=O)c1ccccc1NC(=O)Cn1cnc2sc(C)c(S(=O)(=O)N3CCC(C)CC3)c2c1=O,59%
2,Cc1ccc(C(=O)N2CCc3cc(CNC(=O)COc4ccccc4)ccc32)cc1,89%
3,Cc1cc(=O)[nH]c(SCC(=O)N2CCN(c3ccccc3)CC2)n1,81%
4,CC1CCc2c(sc(NC(=O)Cc3ccccc3)c2C(=O)Nc2ccc(Cl)cc2)C1 (stereo unspecified),57%
5,CCCC(=O)NC(C)c1nc2ccccc2n1Cc1ccccc1 (stereo unspecified),101%
6,COc1ccc(Cc2nc3ccccc3n2Cc2ccccc2C)cc1,-3% (active)
7,CC(C)(C)OC(=O)N1CCC(c2c(C(=O)N3CCN(c4ncccn4)CC3)cnn2-c2ccccc2)CC1,94%
8,Cc1cccc(C)c1NC(=O)c1oc2ccc3c(c2c1C)C(=O)CC(C)(C)O3,42% (active)
9,CSc1ccc(CCNC(=O)c2cnc3c(C)cccn3c2=O)cc1,89%
10,CCCCNc1ccc(-c2nc(-c3ccccc3)no2)cc1[N+](=O)[O-],72%
11,COc1ccc(-c2nc3ccccc3o2)cc1N,72%
12,CCN1C(=O)/C(=C2\C=Cc3ccccc3N2CC)SC1=S,77%
13,Cc1ccc(/C=C2\SC(=O)NC2=S)o1,33% (active)
14,CCOc1cc(C(=O)OCc2cc(=O)n3nc(C4CC4)sc3n2)cc(OCC)c1OCC,79%
15,COc1ccc(-c2noc(-c3ccc(NCCc4ccccc4)c([N+](=O)[O-])c3)n2)cc1,42% (active)
16,CCN1CCN(c2nc3c(S(=O)(=O)c4ccc(C)cc4)nnn3c3ccsc23)CC1,65%
17,COc1ccc2sc(N)nc2c1,93%
18,CCc1ccc(NC(=O)C2CCCN(S(=O)(=O)c3cccc4cccnc34)C2)cc1 (stereo unspecified),58% (active)
19,O=C(CN1C(=O)CCSc2ccc(S(=O)(=O)N3CCCC3)cc21)Nc1cccc(F)c1,72%
20,CCN1CCN(C(=O)c2cnn(-c3cccc(Cl)c3)c2C2CCN(C(=O)OC(C)(C)C)CC2)CC1,74%
21,CC1(C)CC(=O)C(C=NCc2ccccc2)=C(O)C1,95%
22,CC(NC(=O)c1ccc2c(c1)CCN2S(=O)(=O)c1ccc(Cl)cc1)c1ccccc1 (stereo unspecified),67%
23,CCCCOc1ccc(C(C)NC(=O)c2cccc(Nc3nc4ccccc4n4nnnc34)c2)cc1 (stereo unspecified),67%

row,SMILES,survival
1,COc1ccc(-c2noc(N(c3nc(-c4ccc(OC)c(OC)c4)no3)c3ccccc3OC)n2)cc1OC,115%
2,CCOC(=O)c1cc2c(=O)n3ccccc3nc2n(CC2CCCO2)c1=NC(=O)c1cc(C)cc(C)c1 (stereo unspecified),44% (active)
3,Cc1ccc(S(=O)(=O)c2nc(-c3ccco3)oc2SCc2ccc(F)cc2)cc1,66%
4,CCC(C)(C)NC(=O)C1CCN(S(=O)(=O)c2c(C)noc2/C=C/c2ccc(C)cc2)CC1,52% (active)
5,Cc1oc2ncnc(N3CCCCC3)c2c1C(=O)N1CCN(c2ccc(Cl)cc2)CC1,60%
6,CCOC(=O)c1cc(NC(=O)c2ccc(F)cc2)c(=O)n2c1oc1ccc(Cl)cc12,127%
7,Cc1nc2cccnc2n1-c1cccc(C(=O)NCCN(C)C)c1,74%
8,Cc1cc2nc(-c3ccc(OCc4ccccc4C)cc3)cc(C(F)(F)F)n2n1,13% (active)
9,O=C(Nc1ccc(F)cc1F)C(Cc1ccccc1)N1Cc2ccccc2C1=O (stereo unspecified),-4% (active)
10,COc1ccc(Cn2c(CO)cnc2SCc2ccccc2)cc1,89%
11,CN(CCC(N)=O)Cc1ccccc1,75%
12,CC1CCN(c2nc(N3CCCCC3)nc(N3CCCCC3)n2)CC1,62%
13,O=C(NC(=O)c1ccc(F)cc1)Nc1ccc(-c2cc(C(F)(F)F)nn2-c2ccccc2)cc1,61%
14,O=C(Cc1ccccc1)Nc1c(C(=O)N2CCN(c3ccc(F)cc3)CC2)oc2ccccc12,49%
15,COCCNC(=O)Cn1nc(C)c2c(C)n(-c3ccc(C)cc3)nc2c1=O,135%
16,O=C(CSc1nnc(-c2cccs2)o1)N1c2ccccc2CCc2ccccc21,70%
17,O=C(O)CCc1nnc2cnc3ccccc3n12,171%
18,Cc1ccc(CSc2nc(-c3cccs3)ccc2C#N)cc1,25% (active)
19,COc1cc(/C=C(\C#N)c2nc3ccccc3n2C)cc(OC)c1OC,47% (active)
20,O=C(CSC1=NC(=O)C(c2ccccc2)C(=O)N1)Nc1nncs1 (stereo unspecified),70%
21,N#Cc1ccc(NC(=O)CNCC2CCCCC2)cc1,100%
22,Cc1cccc(NC(=O)CCNS(=O)(=O)c2ccc3c(c2)CCCC(=O)N3)c1C,96%
